Measured values as given in publication PMC6919601, “Identification of Plasmodium dipeptidyl aminopeptidase allosteric inhibitors by high throughput screening” (PLoS ONE, 2019).
Screen size: about 110,000 compounds; about 230 (0.21%) showed an effect of 50% or more. This excerpt belongs to a sample that is enriched for strong results.

biological target: DPAP1 (Plasmodium falciparum, UniProt Q8IIJ9); test: primary screen, percent inhibition; read by cleavage of a fluorogenic dipeptide substrate; higher = more effect of the substance; set-up: species or system P. falciparum D10 trophozoite lysates; single well
Sequence (Q8IIJ9 whole entry, looked up): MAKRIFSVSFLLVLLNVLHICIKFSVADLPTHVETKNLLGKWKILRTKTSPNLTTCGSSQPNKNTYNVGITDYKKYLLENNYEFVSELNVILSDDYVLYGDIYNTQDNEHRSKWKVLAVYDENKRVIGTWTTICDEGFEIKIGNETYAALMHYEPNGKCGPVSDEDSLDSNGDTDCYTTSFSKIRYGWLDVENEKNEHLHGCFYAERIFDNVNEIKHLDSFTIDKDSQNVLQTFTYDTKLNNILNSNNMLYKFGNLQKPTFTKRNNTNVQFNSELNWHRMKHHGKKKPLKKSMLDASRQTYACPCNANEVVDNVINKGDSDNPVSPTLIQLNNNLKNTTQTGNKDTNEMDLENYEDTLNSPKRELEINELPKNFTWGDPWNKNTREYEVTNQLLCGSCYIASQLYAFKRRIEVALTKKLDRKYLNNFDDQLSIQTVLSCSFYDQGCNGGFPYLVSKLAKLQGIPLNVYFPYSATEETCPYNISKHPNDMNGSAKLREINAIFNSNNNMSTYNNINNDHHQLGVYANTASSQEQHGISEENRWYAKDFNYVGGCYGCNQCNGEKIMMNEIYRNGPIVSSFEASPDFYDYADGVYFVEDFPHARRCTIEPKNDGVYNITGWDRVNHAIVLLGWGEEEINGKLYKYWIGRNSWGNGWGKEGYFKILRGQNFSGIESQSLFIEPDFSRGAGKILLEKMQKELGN
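Note: 30 min substrate incubation versus DMSO and 10 µM JCP410 controls.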

SMILES	% Inhibition @ 10 uM [%]
Cc1cc(C)c2c(-n3cccc3)nn(CC(=O)N3CCCCCC3)c2n1	-3.52
Cc1ccc2c(c1)-c1onc(C(=O)NCCCOC(C)C)c1CO2	1.97
Cn1cc(Br)c(C(=O)Nc2sc3c(c2C(N)=O)CCC3)n1	1.02
OC(c1ccccc1)c1nc2ccccc2[nH]1 (stereo not shown)	3.87
CN(Cc1ccccc1)C(=O)c1noc2c1COc1ccccc1-2	7.85
Cn1c(C2=CC(C)(C)NC(C)(C)C2)ccc1C1=CC(C)(C)NC(C)(C)C1	-5.9
Cc1ccc2nc3c(O)n(C)cnc-3c2c1	5.06
CC1C(C#N)=C(SCC(=O)c2ccc(Cl)cc2)N=C2CC(C)(C)CC(O)=C21 (stereo not shown)	45.5
CCC(=O)/N=c1/n(C)c2ccccc2n1CCOc1ccccc1	0.512
CC1=C(C#N)C(c2ccccc2)C2=C(O)CC(C)(C)CC2=N1 (stereo not shown)	2.41
O=C(Nc1ccccc1)N1CCN(c2ccccc2)CC1	1.33
Cc1cccc(Nc2nc(-c3sc(N)nc3C)cs2)c1	2.7
COc1cc(C2C(C#N)=C(N)OC3=C2C(=O)CCC3)cc(OC)c1OC (stereo not shown)	0.687
CCOC(=O)N1CCC(NC(=O)Cc2cn(C)c3ccccc23)CC1	-2.41
CN1CSC2=C(C#N)C(c3ccccc3Cl)CC(=O)N2C1 (stereo not shown)	56.6
O=C(O)c1cc(C(=O)O)cc(N2C(=O)c3ccc([N+](=O)[O-])cc3C2=O)c1	1.64
CCOC(=O)c1sc2nc(N3CCOCC3)c3c(c2c1N)CCCC3	-2.87
COc1ccccc1CNC(=O)[C@H](CCSC)N1Cc2ccccc2C1=O	2.93
COc1ccc(-c2cc(C(=O)N3CCOCC3)c3ccccc3n2)cc1	0.245
CC(C)CCN1CSC2=C(C#N)C(c3ccc(Cl)cc3)CC(=O)N2C1 (stereo not shown)	54.6
Cc1cc(-c2ccc([N+](=O)[O-])cc2)nc2ccc3ccccc3c12	-0.239
CC(=O)C1=C(C)OC(N)=C(C#N)C1c1ccccc1[N+](=O)[O-] (stereo not shown)	-1.29
Cc1sc(NC(=O)COc2ccc(F)cc2F)c(C#N)c1C	93.9
CCCNC(=O)c1cc2n(n1)C(C(F)(F)F)CC(c1ccc(Br)cc1)N2 (stereo not shown)	-0.67
COCCOC(=O)N/C=C\c1nc(O)c2ccccc2n1	-4.65

SMILES	% Inhibition @ 10 uM [%]
N#CC1=C2SCN(CCc3ccccc3)CN2C(=O)CC1c1cccs1 (stereo not shown)	42.6
CCCCOC1CS(=O)(=O)CC1OCCCC (stereo not shown)	-5.28
Cc1cc(C(F)(F)F)nn1CC(=O)Nc1sc2c(c1C(N)=O)CCCCC2	54.5
N#Cc1cnn(-c2cc(Oc3ccccc3)nc(-c3ccccc3)n2)c1N	-0.941
CCN1CCN(C(=O)CS(=O)(=O)Cc2nc(-c3ccc(C)cc3)oc2C)CC1	-3.7
CCCCCCCc1c(C#N)c(N)nc(S)c1C#N	71.3
Cn1cccc1/C=C1/CCC(C2CCCC2)C1=O (stereo not shown)	-5.51
CC(NC(=O)c1ccc(Br)cc1)C1COc2ccccc2O1 (stereo not shown)	3.24
Cc1nc(SCC(=O)O)c(C#N)c(C)c1C	72.9
CC(C)C[C@H](NC(=O)OCc1ccccc1)C(=O)NCC(=O)CN(Cc1ccco1)C(=O)OC(C)(C)C	-7.36
COc1cccc(C2CC(=O)N3CN(Cc4ccco4)CSC3=C2C#N)c1OC (stereo not shown)	18.7
CCc1ccc2ncc(S(=O)(=O)c3ccccc3)c(N3CCCC3)c2c1	-3.69
Cn1cc(Br)c(C(=O)Nc2sc3c(c2C(N)=O)CCCCC3)n1	51.9
CN(CCNC(=O)c1noc2c1COc1ccccc1-2)C1CCCCC1	2.73
N=C1S/C(=C\c2c[nH]nc2-c2ccccc2)C(=O)N1c1nccs1	11.2
COc1ccc2cc3cc(C(=O)N4CCN(Cc5ccccc5)CC4)sc3nc2c1	4.61
CN(C)CC1CSCCC1(O)c1cccc(O)c1 (stereo not shown)	-15.4
c1ccc2c(c1)OCC(c1nnc3sc(-c4ccncc4)nn13)O2 (stereo not shown)	2.68
COc1ccccc1NC(=O)C1=C(C)N=C2CCCC(O)=C2C1c1ccc(OC)c(OC)c1 (stereo not shown)	2.51
Cc1nn(-c2ccccc2)c2sc(C(N)=O)cc12	6.83
Cc1ccc(-c2cc(NC(=O)COc3ccc(C(C)C)cc3)on2)cc1	-1.47
N#CC1=C2SCN(CCN3CCOCC3)CN2C(=O)CC1c1ccc(F)cc1 (stereo not shown)	49.5
Cc1cc2c(c(S)n1)C(=O)O/C2=C\c1ccco1	67.6
O=c1c2c3c(sc2[nH]c(=S)n1C1CCCCC1)CCCC3	9.26
Cc1cc2nnc(SCC(=O)O)n2c2ccccc12	-2.19

SMILES	% Inhibition @ 10 uM [%]
O=C1NC(=O)/C(=C\c2ccc(-c3ccc(Cl)c(C(=O)O)c3)o2)S1	8.24
CCOc1ccc(C(=O)Nc2ccc(-c3nc4ncccc4o3)cc2)cc1Cl	-4.82
CC1(C)CC(=O)C2=C(C1)N(c1nc[nH]n1)C(N)=C(C#N)C2c1cccc(Cl)c1 (stereo not shown)	5.48
CCOc1ccc(N2C(=O)C3C(C(C)=O)=NN(c4ccccc4Cl)C3C2=O)cc1 (stereo not shown)	-0.0619
CCCCCCSc1nnc2c(n1)[nH]c1ccccc12	-2.35
CCOc1cc(CN2CCN(Cc3ccccc3)CC2)ccc1O	3.9
Cc1nnc2c(NCc3ccccc3)nc3ccc(C(=O)c4ccccc4)cc3n12	0.454
CCOC(=O)c1sc(-c2ccccc2)nc1O	66.9
CC1(C)CC(=O)C2=C(C1)N1C(=C(C#N)C2c2cccnc2)N=C(N)c2c1sc1c2CCCCC1 (stereo not shown)	-2.39
O=C(Cc1nnc(-c2ccc(Br)cc2)o1)NC1CCN(Cc2ccccc2)CC1	2.28
N#CC1=C2SCN(C3CCCCC3)CN2C(=O)CC1c1ccccc1F (stereo not shown)	37.8
CCc1c(C#N)c(SCC(=O)OC)nc2c1CCC2	4.16
Cc1nc2scc(C)n2c(=O)c1S(=O)(=O)NC1CCCCCCC1	72.2
COc1ccc2cc3cc(C(=O)NCCCN4CCN(C)CC4)sc3nc2c1	1.22
Cc1cccc(-c2[nH]c3c(C#N)cnn3c2NCCC(C)C)c1	3.84
CCOC(=O)/C=C(\C)N1N=C2c3ccc(OC)cc3CCC2C1c1ccc(OC)cc1 (stereo not shown)	60.6
COCCNC(=O)CCNS(=O)(=O)c1ccc(C)cc1	-0.256
CC(=O)ONc1ccc(NC=C2C(=O)N(C)C(=O)N(C)C2=O)cc1	8.6
CCC1(C)Cc2c(sc3nc(S)nc(N)c23)CO1 (stereo not shown)	62.9
CC(=O)Nc1ccc(NC(=O)c2cccc(Cl)c2Cl)cc1	3.74
N#Cc1c(S)nc2c(c1/C=C/c1ccccc1)CCC2	17.3
COc1ccc(Br)cc1C1CC(=O)N2CN(Cc3ccco3)CSC2=C1C#N (stereo not shown)	60.5
Cc1cc(C)c2oc(C(=O)Nc3nnc(CC(C)C)s3)cc(=O)c2c1	3.51
O=C1/C(=C\c2ccccn2)CN(Cc2ccccc2)C/C1=C\c1ccccn1	55.7
Cc1ccc(-c2nn3c(C4COc5ccccc5O4)nnc3s2)cc1C (stereo not shown)	2.89

SMILES	% Inhibition @ 10 uM [%]
O=c1c2c3c(sc2[nH]c(=S)n1Cc1ccccc1)CCC3	21
CC(C)CCOc1ccc(C(=O)CCNC(CC(C)C)C(=O)O)cc1 (stereo not shown)	30.1
CCC1CCc2nc(S)c(C#N)c(C(F)(F)F)c2C1 (stereo not shown)	88.2
Cc1ccc(NC(=O)C(C)Oc2ccccc2C)c(C)c1 (stereo not shown)	6.79
COc1ccc(CN2CSC3=C(C#N)C(c4ccc(C)cc4)CC(=O)N3C2)cc1 (stereo not shown)	43.8
CN1C2CCC1CC(N1CCN(Cc3ccccc3)CC1)C2 (stereo not shown)	-1.5
C[C@H](NC(=O)CCc1ccccc1)c1ccccc1	4.22
N#Cc1c(C(F)(F)F)cc(-c2cccs2)nc1S	88.5
COc1cc(C2C(C#N)=C(N)SC(N)=C2C#N)ccc1O	28.3
Cc1c(CC(C)C)nc(N)c(C#N)c1-c1ccc(F)cc1	2.92
Cc1cccc(-n2c(C)cc(/C=C3\C(=N)N4N=C(S(C)(=O)=O)SC4=NC3=O)c2C)c1	52.6
COc1cccc(/C=C2/SC(=O)N(CC(=O)Nc3ccc(C)cc3)C2=O)c1O	30.1
c1ccc2c(Cc3c[nH]c4ccccc34)c[nH]c2c1	-0.0372
NC(=O)c1c(NC(=O)C2CCC2)sc2c1CCCCC2	7.35
Cc1nc(NC(=O)COc2ccc(C(C)(C)C)cc2)ccc1Br	-7.81
CCCN1CCN(C(=O)Cn2cccc2C(=O)c2ccccc2)CC1	1.15
Cc1ccsc1C1C(C#N)=C(N)SC(N)=C1C#N	27.5
COc1cc(C2=N/C(=C\c3ccc(SC)cc3)C(=O)O2)cc(OC)c1OC	-20.1
Cc1cc(-c2ccco2)c(C#N)c(N)n1	1.38
Cn1c(SCC(=O)NCCc2ccccc2)nc2c1c(=O)n(Cc1ccccc1Cl)c(=O)n2C	3.81
CCn1nc(C)c(C(=O)Nc2ccn(Cc3ccccc3)n2)c1C	3.21
CCCNC(=O)c1cc2ncc(Br)cn2n1	1.04
CN(CC(=O)NC1CCCCCC1)S(=O)(=O)c1ccc(F)cc1	3.17
COc1ccc(C(=O)Sc2nc(C)cc(C)n2)cc1	54.6
COc1cc2c(NCc3ccccc3)cc(O)c(CC(=O)Nc3ccccc3)c2cc1OC	66.3
